From PubChem
Cruzain noTriton = qHTS Assay for Promiscuous and Specific Inhibitors of Cruzain (without detergent); Potency, µM, without a hit: max response, negative = inhibition, actives largely listed as inhibitors; 200,000 tested, 2.3% active; Cruzipain (Trypanosoma cruzi), P25779; AID 1476, 2009; purified cruzain, Z-FR-AMC fluorescence, no detergent;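 also: plate controls were enzyme without inhibitor for no effect and buffer without enzyme for full effect; nearly all actives have a fitted effect of over 40% in size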
Target sequence (P25779 123-467 limits assumed): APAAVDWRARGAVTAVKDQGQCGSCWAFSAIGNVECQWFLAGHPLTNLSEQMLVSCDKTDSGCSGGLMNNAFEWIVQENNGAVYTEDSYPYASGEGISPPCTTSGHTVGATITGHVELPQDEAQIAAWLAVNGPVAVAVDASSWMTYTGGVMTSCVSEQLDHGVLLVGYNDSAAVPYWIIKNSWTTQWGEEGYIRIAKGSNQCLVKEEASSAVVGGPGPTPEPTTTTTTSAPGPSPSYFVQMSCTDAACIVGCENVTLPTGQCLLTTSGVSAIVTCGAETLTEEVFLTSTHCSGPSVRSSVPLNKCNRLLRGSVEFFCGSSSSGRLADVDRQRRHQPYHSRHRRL
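Purified cruzain at 1.5 nM, pre-incubated 15 min with compound at room temperature in 100 mM sodium acetate pH 5.5, 5 mM DTT, 0.00005% Triton X-100. Reaction started with 2 uM Z-FR-AMC; AMC fluorescence increase over 60 s gives rate.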
Cruzain Triton = qHTS Assay for Promiscuous and Specific Inhibitors of Cruzain (with detergent); Cruzipain (Trypanosoma cruzi), P25779; purified cruzain, Z-FR-AMC fluorescence, 0.01% Triton; Potency, µM, inactives show max response, negative = inhibition, most hits filed as inhibitors; 200,000 tested, 0.43% active;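 also: plate controls were neutral wells for no effect and buffer without enzyme for full effect; nearly all actives have a fitted effect of over 40% in size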
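Detergent-containing arm of a paired screen for aggregation-based inhibition: 0.01% Triton X-100 present. Cruzain at 1.5 nM cleaved 2 uM Z-FR-AMC at pH 5.5 with 5 mM DTT; AMC fluorescence gain over 60 s measured activity.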
Starred values were filed as active, the others as inactive; ? = inconclusive. The list is not random: actives were taken first. Their share in the collection is about 2.6%. Calls follow the shape of the dose curve; as a rule, active = well fitted curve in the direction sought with a large enough effect; inconclusive = small, poorly fitted or top-dose-only effect, or another doubt; inactive = no such curve, though single readings can be large; an effect the other way counts as inactive or inconclusive. Potency is read from the fitted curve at half-maximal effect.

SMILES | Cruzain noTriton | Cruzain Triton
CCOC(=O)c1c(-c2ccc(Br)cc2)csc1NC(=O)c1ccc(F)cc1 | -12% | -2%
COc1ccc(CNC(=O)CN2C(=O)C3CCCN3c3ncc(Cl)cc32)cc1 (configuration not stated) | -26% | -3%
CCOC(=O)c1ccc(NC(=O)Nc2ccn(C)n2)cc1 | 3% | 4%
Cc1ccccc1OCC(=O)Nc1ccc2c(c1)Cc1ccccc1-2 | ? | 1%
O=C(/C=C/c1ccco1)NC(=S)Nc1ccc(O)c(-c2nc3ccccc3s2)c1 | 7.9µM* | 0%
Cc1ccc2nc(SCC(=O)NCc3ccco3)c(C#N)cc2c1 | 25µM* | 2%
Cc1ccc(-n2nnnc2SCC(=O)NC(=O)Nc2ccc3c(c2)OCCO3)cc1 | -12% | -3%
CCC(C)CCCCC(=O)N[C@@H](CCN)C(=O)N[C@H](C(=O)N[C@@H](CCN)C(=O)N[C@H]1CCNC(=O)C([C@@H](C)O)NC(=O)[C@@H](CCN)NC(=O)[C@H](CCN)NC(=O)[C@H](CC(C)C)NC(=O)[C@@H](CC(C)C)NC(=O)[C@H](CCN)NC1=O)[C@@H](C)O (some centres not stated) | -3% | -10%
N#CC1=C2SCN(Cc3ccco3)CN2C(=O)CC1c1c(F)cccc1Cl (configuration not stated) | 20µM* | ?
CC(C)(C)C(=O)c1sc2nc(-c3cccs3)cc(C(F)(F)F)c2c1N | -2% | 1%
COc1cccc2sc(Nc3nnc(-c4ccccc4Cl)o3)nc12 | ? | 1%
CCOC(=O)c1c(-c2ccccc2)csc1NC(=S)NC | -3% | -14%
Fc1cccc(Nc2nc3ccccc3n3nnnc23)c1 | ? | 0%
CCSc1nnc(NC(=O)c2csc3c2CCCC3)s1 | ? | 3%
Cc1ccc(-c2nc(S(=O)(=O)c3ccccc3)c(N3CCN(c4ccccc4)CC3)o2)cc1 | -9% | -1%
Cc1nc(C(=O)Nc2cccc(Cl)c2Cl)nn1-c1cc(OC(C)C)c(Cl)cc1Cl | ? | -2%
COc1cccc(-n2c(SCC(=O)Nc3c(C)cc(C)cc3C)nc3c([nH]c4ccccc43)c2=O)c1 | -24% | -1%
CCOC(=O)c1cc(-c2ccccc2)sc1NC(=O)CCN1C(=O)c2ccccc2C1=O | ? | -16%
O=C(Nc1cccc2cccc(NC(=O)c3ccco3)c12)c1ccco1 | 25µM* | -2%
CC(=O)Nc1ccc(NC(=O)Cn2c(-c3ccc(F)cc3)cnc2SCC(=O)Nc2c(C)cccc2C)cc1 | 20µM* | 1%
Cc1cc(C(=O)COC(=O)CC2Sc3ccccc3NC2=O)c(C)n1-c1ccc2c(c1)OCO2 (configuration not stated) | 25µM* | -1%
CCOC(=O)C1CCN(C(c2ccc(SC)cc2)c2c(O)cc(C)n(Cc3ccco3)c2=O)CC1 (configuration not stated) | ? | 1%
COc1nc(N(c2ccccc2)c2ccccc2)nc(-n2ccnc2)n1 | -9% | 0%
CC(C)Cn1cc(NC(=O)Nc2cccc(C(F)(F)F)c2)c2ccccc2c1=O | -19% | -14%
O=C(O)CCC[C@H](O)\C=C/C=C/C=C/[C@H](O)C/C=C\CCCCCO | -10% | 5%
SMILES | Cruzain noTriton | Cruzain Triton
COc1ccc(Br)cc1C1Sc2ccccc2NC2=C1C(=O)c1ccccc12 (configuration not stated) | 16µM* | -2%
O=C(Nc1nc(-c2ccccc2)cs1)C1c2ccccc2Oc2ccccc21 | 20µM* | 5%
COc1ccc(NC(=O)C2CCCN(S(=O)(=O)c3ccc(F)cc3)C2)cc1 (configuration not stated) | 4% | -1%
Cc1cccc(CNc2nc(-c3ccoc3)nc3ccccc23)c1 | ? | -6%
CCn1cc(C(=O)NCCc2ccc(Cl)cc2)c(=O)c2cc(S(=O)(=O)N3CCc4ccccc4C3)ccc21 | -2% | -3%
Cc1nn2c(N)c(C#N)cnc2c1-c1ccc(Cl)cc1 | 25µM* | 6%
O=C(Nc1nc2ccc(SC(F)F)cc2s1)c1ccc2c(c1)S(=O)(=O)c1ccccc1C2=O | 5µM* | -5%
COCCOC(=O)C1=C(C)NC(SCC(=O)NC(C)(C)C)=C(C#N)C1c1ccco1 (configuration not stated) | 12% | -4%
Cc1ccc(CNC(=O)c2cnc3c(-c4ccc(F)cc4)c(C)nn3c2C)o1 | ? | -2%
O=c1cc(CN2CCN(c3cccc(Cl)c3)CC2)c2cc(O)c(-c3ccccc3)cc2o1 | 7.9µM* | 4%
O=C(/C=C/c1ccccc1Cl)NC(=S)Nc1ccccc1C(=O)NC1CCCCC1 | 4µM* | 1%
COc1ccc(Oc2ncc3ncc(=O)n(Cc4cccs4)c3n2)cc1 | 11% | -5%
O=C(Nc1nc(-c2ccccc2)cs1)C1CCCN(S(=O)(=O)c2ccccc2)C1 (configuration not stated) | 20µM* | 5%
Cc1cccc(OCC(=O)Nc2cccc(-c3nnc(-c4ccccc4)o3)c2)c1C | 25µM* | 0%
COc1ccc(OCC(O)Cn2c(NCCO)nc3c2c(=O)n(C)c(=O)n3C)cc1 (configuration not stated) | -4% | -3%
CCCn1c(=N)c(C(=O)NC2CCCCC2)cc2c(=O)n3cc(C)ccc3nc21 | 11% | -2%
COc1cc(SC#N)ccc1N=Cc1c(C)[nH]n(-c2cccc3ccccc23)c1=O | 25µM* | -5%
CCC(C)NC(=O)Cn1c(=O)n(-c2cc(OC)cc(OC)c2)c(=O)c2ccccc21 (configuration not stated) | -3% | 1%
Cn1c(C(=O)N2CCN(C(=O)c3ccco3)CC2)cc2c(=O)n3ccccc3nc21 | ? | 25µM*
COc1ccccc1Nc1nc(-c2sc(NC(=O)c3ccccc3)nc2C)cs1 | ? | 3%
CCOc1ccc(C2C(C(N)=O)=C(C)Nc3nc(SCc4ccccc4)nn32)cc1 (configuration not stated) | -28% | 1%
CC(NC(=O)COC(=O)CCc1ccc(S(=O)(=O)N2CCOCC2)cc1)C1CC2CCC1C2 (configuration not stated) | ? | -4%
Nc1ccc(N(c2ccccc2)c2ccc(N)cc2)cc1 | 32µM* | -1%
O=C(CSc1nnnn1-c1ccccc1)Nc1ncc(Cc2ccccc2Cl)s1 | 11% | -1%
Fc1ccccc1Nc1nc2ccccc2n2nnnc12 | 25µM* | 0%
SMILES | Cruzain noTriton | Cruzain Triton
O=S(=O)(c1ccccc1)c1nc(-c2ccco2)oc1NCc1ccco1 | -7% | -9%
CN(C(=O)Cn1cc(S(=O)(=O)N2CCN(c3ccccc3F)CC2)c2ccccc2c1=O)c1ccc(Cl)cc1 | -29% | -4%
NC(=O)CC[C@H](NC(=O)c1ccc(F)cc1)C(=O)OCC(=O)Nc1ccc(N2CCOCC2)cc1 | ? | 25µM*
CCC(C)(C)C1CCc2c(sc(NC(=O)C3c4ccccc4Oc4ccccc43)c2C(N)=O)C1 (configuration not stated) | -2% | -2%
Cc1ccccc1OCC(=O)NCCc1nc2ccccc2[nH]1 | 3.2µM* | 5µM*
C/C(=N\N=C(/N)SC1CC(=O)N(c2ccc(Cl)c(Cl)c2)C1=O)c1cccs1 (configuration not stated) | 32µM* | -7%
COCCNC(=O)c1c(-c2ccccc2)c(-c2ccccc2)nn(C)c1=O | 9% | -1%
CCSc1ncc(Cl)c(C(=O)N(Cc2ccc(N(C)C)cc2)Cc2ccco2)n1 | -22% | -6%
Cc1ccc2[nH]c3c(c2c1)CC/C(=C/c1ccccc1)C3=O | 13µM* | 4%
